Data published in PubChem BioAssay (NCI).
This is part of a sample that, as a whole, favours compounds with a hit. Of some 83,000 tested, about 20% had one in any assay.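 Testing used 96-well plates and a 48-hour single-concentration exposure. Example: -40 means 40% of the starting cells died.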 Calls of active or inactive are those of the source. The calls were made as follows: active = growth percent below 10; inactive = the rest.

system: T-47D breast; assay: NCI-60 one-dose screen, 48 h (100 = growth as untreated, 0 = no growth, -100 = all killed); settings: 10 µM unless noted

Structure (SMILES) | growth
Cc1cc(C)n(CC(=O)Nc2ccc(-c3nc4ccccc4s3)cc2)n1 | 93.3% (inactive)
CNS(=O)(=O)Nc1nccc(Cc2c(C)c3ccc(Oc4ncccn4)cc3oc2=O)c1F | 60.1% (inactive)
C[C@@H](Oc1cc(-n2cnc3ccc(CN4CCN(C)CC4)cc32)sc1C(N)=O)c1ccccc1C(F)(F)F | 40.8% (inactive)
COc1ccc(Cl)c(Nc2nc3ccccc3nc2NS(=O)(=O)c2cccc(NC(=O)C(C)(C)N)c2)c1 | -19.8% (active)
COc1ccc(-c2ccc3c(N4CCOC[C@@H]4C)nc(N4CCOC[C@@H]4C)nc3n2)cc1CO | -35% (active)
O=C(Nc1cccc(Cl)c1)Nc1ncc(CCNc2ncnc3ccsc23)s1 | -16.9% (active)
C#Cc1cccc(Nc2ncnc3cc(OCCOC)c(OCCOC)cc23)c1 | 30.9% (inactive)
O=C(Nc1ccc(Nc2ncnc3sc4c(c23)CCOC4)cc1)Nc1ccc(Cl)c(C(F)(F)F)c1 | 81.8% (inactive)
CCCCN1C(=O)c2cccc3c(-c4ccc5c(c4)ncn5C4CCCCC4)ccc(c23)C1=O | 81.9% (inactive)
COc1cc(Nc2c(C#N)cnc3cc(OCCCN4CCN(C)CC4)c(OC)cc23)c(Cl)cc1Cl | 59.4% (inactive)
COc1ncc(-c2ccc3nccc(-c4ccnnc4)c3c2)cc1NS(=O)(=O)c1ccc(F)cc1F | -25.3% (active)
C/C(=C(/c1ccc(Cl)cc1)c1ccc(OCCN2CCCC2)cc1)c1ccccc1 | 72.4% (inactive)
COc1cc(OC)c(/C=C/S(=O)(=O)Cc2ccc(OC)c(NCC(=O)O)c2)c(OC)c1 | 52.7% (inactive)
Nc1ncnc2c1ccn2-c1cccc(NC(=O)c2ccc(N3CCOCC3)c(C(F)(F)F)c2)c1 | 32.2% (inactive)
C/C=C/C=N/NC(=S)Nc1ccccc1 | 111% (inactive)
C=CC(=O)Nc1cc(Nc2nccc(-c3cn(C)c4ccccc34)n2)c(OC)cc1N(C)CCN(C)C | -60.8% (active)
C[C@@H](NC(=O)c1ncnc(N)c1Cl)c1ncc(C(=O)Nc2cc(C(F)(F)F)c(Cl)cn2)s1 | 92.2% (inactive)
COc1cc2c(Oc3ccc4[nH]c(C)cc4c3F)ncnc2cc1OCCCN1CCCC1 | 82.5% (inactive)
NC[C@@](O)(c1ccc(Cl)cc1)c1ccc(-c2cn[nH]c2)cc1 | -57.9% (active)
Cc1cc(O)cc(-c2c(-c3ccnc(-c4cccnc4)c3)cnn2C)c1 | 29.3% (inactive)

Structure (SMILES) | growth
CS(=O)(=O)N1CCN(Cc2cc3nc(-c4cccc5[nH]ncc45)nc(N4CCOCC4)c3s2)CC1 | -21.7% (active)
CN[C@@H]1C[C@H]2O[C@@](C)([C@@H]1OC)n1c3ccccc3c3c4c(c5c6ccccc6n2c5c31)C(=O)N[C@H]4O | -49.2% (active)
O=c1[nH]ccc2c(S(=O)(=O)N3CCCNCC3)cccc12 | 37.7% (inactive)
CCN(CCCOc1ccc2c(Nc3cc(CC(=O)Nc4cccc(F)c4)[nH]n3)ncnc2c1)CCOP(=O)(O)O | 73.6% (inactive)
Cn1cc(-c2cnn3c(N)c(Br)c([C@@H]4CCCNC4)nc23)cn1 | 59.8% (inactive)
C[C@@H](Nc1cc(F)cc(F)c1)c1cc(C(=O)N(C)C)cc2c(=O)cc(N3CCOCC3)oc12 | -12.4% (active)
COc1ccc2c(CCCc3ccc(Cl)cc3Cl)c3[n+](cc2c1OC)CCc1cc2c(cc1-3)OCO2 | 3.35% (active)
Cn1c(=O)c(F)c(Nc2ccc(I)cc2F)c2c(=O)n(C[C@@H](O)CO)cnc21 | 63.7% (inactive)
CC(C)(C)c1cnc(CSc2cnc(NC(=O)C3CCNCC3)s2)o1 | -7.81% (active)
NC1(C(=O)N[C@@H](CCO)c2ccc(Cl)cc2)CCN(c2ncnc3[nH]ccc23)CC1 | 11.7% (inactive)
COC(=O)c1ccc2c(C(=Nc3ccc(N(C)C(=O)CN4CCN(C)CC4)cc3)c3ccccc3)c(O)[nH]c2c1 | 47.4% (inactive)
CS(=O)(=O)CCNCc1ccc(-c2ccc3ncnc(Nc4ccc(OCc5cccc(F)c5)c(Cl)c4)c3c2)o1 | -11.9% (active)
C1=C\COCc2cc(ccc2OCCN2CCCC2)Nc2nccc(n2)-c2cccc(c2)COC/1 | -23.5% (active)
O=C(Nc1cn[nH]c1-c1nc2ccc(CN3CCOCC3)cc2[nH]1)NC1CC1 | 36.7% (inactive)
Cc1cc2c(-c3nc4ccccn4c3N)c(O)c(O)cc2c(O)c1-c1c(C)cc2c(-c3nc4ccccn4c3N)c(O)c(O)cc2c1O | 14.6% (inactive)
Cc1csc(-c2nnc(Nc3ccc(Oc4ncccc4-c4ccnc(N)n4)cc3)c3ccccc23)c1 | 30.5% (inactive)
CC(C)CC(=O)Nc1n[nH]c2c1CN(C(=O)C1CCN(C)CC1)C2(C)C | -3% (active)
Cc1ccccc1N1C(c2ccccc2)=NNC12C=CC(=O)C=C2Cl (centres undefined) | 117% (inactive)
C=CCn1c(=O)c2cnc(Nc3ccc(N4CCN(C)CC4)cc3)nc2n1-c1cccc(C(C)(C)O)n1 | 36.4% (inactive)
